AMA1 RON2 block: AMA1-RON2 (P. falciparum) interaction inhibition; AlphaScreen AMA1-biotinylated RON2 peptide binding; Potency, µM (top dose mostly 58.2 µM), inactives show at the top dose activity change, negative = inhibition, usual class: inhibitors; 360,000 tested, 0.2% active; AID 720542;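 note: 0% = vehicle wells and -100% = peptide control; nearly all actives have a fitted effect of over 45% in size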
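AMA1 (3D7) with his tag at 25 nM final met compounds first, then biotinylated RON2 peptide at 25 nM; detection used donor plus acceptor beads, 10 µg/mL apiece, read by AlphaScreen after 30 min at room temperature.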
Pf growth 48h: P. falciparum growth inhibition at 48 hours (one generation) | P. falciparum luciferase growth in erythrocytes, 48 h | Potency, µM (titrated, usually from 28.7 µM), without a hit: top-dose activity change, negative = inhibition, actives largely listed as inhibitors | 310,000 tested, 5.9% active | AID 504832; note: % is set by controls: 0 for no effect and ±100 for the full control effect
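In quantitative HTS format, infected erythrocytes bearing luciferase-reporter parasites were treated for a single generation at 37 C. Luminescence after adding detection reagent served as the growth measure.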
NS1 inh: inhibitors of influenza NS1 protein function | Potency, µM (top dose mostly 46.1 µM), inactives show at the highest dose activity, positive = more growth | 270,000 tested, 0.4% active; calls by dose curve; note: actives are rising curves; nearly all actives have a fitted effect of over 50% in size
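Compounds were scored for reversing the slow growth caused by influenza A NS1 in S. cerevisiae, measured by optical density at 600 nm. Assay medium contained 2% galactose at pH 6.0; NS1-free yeast of the same strain were the positive control.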
HCV inh: HCV inhibition; Huh7.5.1 HCVcc-Cre infection, luciferase reporter, 44 h; Potency, µM (titrated, usually from 41.8 µM), inactives show at the top dose activity change, negative = inhibition, usual class: inhibitors; 340,000 tested, 3.4% active; AID 651820; note: % is set by controls: 0 for no effect and ±100 for the full control effect
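Compounds are dispensed onto cells plated 4 h earlier at 1,000 per well, with HCVcc-Cre virus (about 0.5 moi) added next. Following 44 h of culture, luminescent signal is measured for 15 sec after 15 min with substrate at room temperature.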
Pf growth 96h: P. falciparum growth inhibition at 96 hour, primary screen for plastid delayed-death inhibitors | P. falciparum luciferase reporter growth, 96 h | Potency, µM (doses to about 28.7 µM), for the others: top-dose activity change, negative = inhibition, usual class: inhibitors | 320,000 tested, 6.9% active | AID 504834; note: % is set by controls: 0 for no effect and ±100 for the full control effect
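Cell-based qHTS: luciferase-tagged P. falciparum in erythrocytes (2% hematocrit, 0.05% parasitemia final) incubated with compounds for 96 hours, 37 C, 5% CO2; luciferase detection reagent then added and luminescence measured.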
SARS PLpro yeast: inhibitors of SARS-CoV papain-like protease in yeast | S. cerevisiae expressing SARS-CoV PLpro, growth rescue | Potency, µM (titrated, usually from 32.9 µM), without a hit: top-dose activity, positive = growth rescue, hits mostly activators | 330,000 tested, 0.19% active | AID 485353; calls by dose curve; note: 0% is about no effect; nearly all actives have a fitted effect of over 55% in size
* marks the source's active call; other numbers are inactive results; ? = inconclusive; · = no result given. Sampled rows, rich in hits. Any-hit rate of the full collection: about 12%. Unless noted, calls come from the whole dose curve; as a rule, active = well fitted curve in the direction sought with a large enough effect; inconclusive = small, poorly fitted or top-dose-only effect, or another doubt; inactive = no such curve, though single readings can be large; an effect the other way counts as inactive or inconclusive. Potency is the fitted concentration of half-maximal effect.

SMILES	AMA1 RON2 block	Pf growth 48h	NS1 inh	HCV inh	Pf growth 96h	SARS PLpro yeast
O=C1C2CC=CCC2C(=O)N1c1ccc(NCCc2ccc(O)cc2)c([N+](=O)[O-])c1 (centres undefined)	?	4%	-5%	13µM*	?	-25%
Cc1ccccc1NC(=S)Nc1ccc(Br)cc1	-11%	14%	-16%	34%	?	-57%
COc1ccccc1NC(=O)CSc1nnc(C)n1CCc1ccccc1	-6%	?	-6%	4%	10µM*	1%
COC(=O)N/N=C/c1ccccc1OCc1ccccc1	1%	2%	-12%	-1%	0%	10%
CCCCn1c(C)csc1=Nc1cccnc1	-9%	-1%	4%	6%	?	3%
CC1(C)OC(=O)C2=C(C[C@@H](CCc3ccccc3)O[C@@H]2c2ccc(Cl)cc2)O1	5%	·	·	·	·	·
c1ccc(CN2CCN(Cc3ccc4ccccc4c3)CC2)cc1	?	?	-14%	1%	0.93µM*	-2%
COc1cc2ccccc2cc1C(=O)Nc1ccc(N2CCN(C(=O)C(C)C)CC2)cc1	-1%	12µM*	14%	10µM*	15µM*	-2%
CN(Cc1ccccc1)C(=O)COC(=O)C1CCN(S(=O)(=O)c2cccs2)CC1	-8%	26%	·	-2%	-5%	5%
Cc1cc2c(cc1S(=O)(=O)Nc1cccc(C)c1C)n(C)c(=O)c(=O)n2C	17%	-1%	5%	-3%	3%	-2%
CC(C)(C)CC(C)(C)c1ccc(O)c(CN2CCN(CCC#N)CC2)c1	-13%	1.7µM*	0%	1%	·	-8%
CCN(CC)CCCNC(=O)C1CCN(C(=O)c2oc3cc4sc(N(C)C)nc4cc3c2C)CC1	-4%	-17%	-10%	?	12µM*	-1%
COc1ccc(NC(=O)NC2CCCCC2C)cc1 (centres undefined)	0%	-11%	-12%	0%	?	-1%
Fc1ccc(/C=C2\CCCC3=C2Nc2ncnn2C3c2ccc(F)cc2)cc1 (centres undefined)	28%	13µM*	14%	?	?	-7%
COC(=O)[C@@H]1C[C@H]2CC[C@H](O)C[C@H]2N1Cc1ccc(C)s1	9%	61%	10%	-29%	43%	-2%
COc1ccc(NC(=O)C2CCCN2c2ccc(OC)c(OC)c2)cc1OC (centres undefined)	0%	10µM*	-2%	2%	1%	3%
COC(=O)C1=C(c2ccc(OC)c(OC)c2)C[C@@H]2CC[C@H]1N2C(=O)NCc1cc(C)oc1C(F)(F)F	-5%	9.3µM*	·	-23%	?	-6%
CCC(C)C(NC(=O)c1ccccc1NC(=O)c1ccc(C)cc1)C(=O)O (centres undefined)	-12%	?	·	16%	-3%	0%
COc1cc(O)c(C(CC(=O)N2CCN(c3ccccc3)CC2)c2ccc(N(C)C)cc2)c(OC)c1 (centres undefined)	?	?	-35%	?	12µM*	0%
CN1C(=O)CCC2(c3ccccc3)CC=C(O)C=C12 (centres undefined)	-16%	·	·	17%	·	·
CC(=O)c1cccc(N(CC(=O)NC2CCCCC2)C(=O)CCC(=O)Nc2nc(C)cs2)c1	0%	?	-3%	2%	?	1%
CCOC(=O)N1CCN(Cc2c(O)ccc3ccccc23)CC1	1%	90%	1%	13%	25%	2%
O=C(CS(=O)(=O)c1ccccc1)N1CCc2ccccc21	8%	54%	3%	-1%	0.83µM*	-2%
Cn1cccc1Cc1nnc(SCC(=O)Nc2ccc3c(c2)OCCO3)n1CCc1ccccc1	-16%	·	15%	-17%	12µM*	8%
C=C(C)CNC(=S)N/N=C/c1ccc([N+](=O)[O-])cc1	58%	12µM*	·	-20%	15%	4%
SMILES	AMA1 RON2 block	Pf growth 48h	NS1 inh	HCV inh	Pf growth 96h	SARS PLpro yeast
CCCCOc1cccc(C(=O)Nc2ccccc2N2CCCC2)c1	?	?	0%	13µM*	?	-2%
CCCCNC(=O)C(=O)Nc1cc2c3c(c1)CCC(=O)N3CCC2	5%	-8%	-3%	13%	?	2%
CN(C(=O)COc1ncnc2sccc12)C1CCCCC1	0%	17%	·	11%	-1%	6%
CCCCn1nc2cc(C(=O)NC3CCCc4ccccc43)ccc2c1OCC (centres undefined)	-8%	-28%	5%	1.8µM*	?	-6%
CC(C)C(C(=O)Nc1nccs1)c1ccc(Cl)cc1 (centres undefined)	3%	?	·	?	9.3µM*	-1%
COc1cccc2sc(Nc3nnc(-c4ccccc4Cl)o3)nc12	103%	9.3µM*	-127%	?	1.3µM*	-36%
Cn1cccc1Cc1nnc(SCC(=O)Nc2ccc3c(c2)OCO3)n1CCc1ccccc1	-15%	?	?	-14%	?	-8%
CCCc1cc(C(=O)Nc2cc(Br)ccc2O)no1	19%	5.2µM*	-41%	-26%	-17%	-4%
O=C(OCC(O)CO)c1ccccc1Nc1ccnc2cc(Cl)ccc12 (centres undefined)	-11%	8.3µM*	·	?	?	9%
Cn1c(SC(C(=O)Nc2ccc(F)cc2)c2ccccc2)nc2ccccc21 (centres undefined)	-7%	?	-10%	-4%	?	0%
CC(=C/c1ccc(C(C)C)cc1)/C=N/NC(=O)Cn1nnnc1N	-1%	1%	11%	11%	44%	-1%
COCCNC(=O)Cn1nc(-c2ccc(C)cc2)ccc1=O	3%	2%	4%	9%	?	-10%
C[C@@H]1CN([C@H](C)CO)C(=O)CCCn2cc(nn2)CO[C@H]1CN(C)C(=O)c1ccc2ccn(C)c2c1	2%	·	·	·	·	·
Nc1nc(-c2ccc3c(c2)OCCO3)cs1	-4%	100%	-32%	?	·	-9%
CN(C=O)c1ccc(CSc2ccccc2)cc1	-21%	·	·	3%	·	·
C=CCN1C[C@H](C)N([C@H](c2ccc(C(=O)N(CC)CC)cc2)c2cccc(OC)c2)C[C@H]1C	·	4.8µM*	·	·	-25%	·
